The values that follow come from PubChem BioAssay AID1508625 (Wald Lab, School of Medicine, Case Western Reserve …, 2021).

The nature of the assay: enhancers of NK cell killing of ovarian tumor cells, primary screen, imaging, OVCAR3, primary NK cells, calcein-AM imaging (AID 1508625).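 Also: compound given to NK cells 16 h before adding targets at 1.5 to 1 ratio.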 Particulars: OVCAR3 lysis by primary NK cells, at 5 µM; z-score: measured here: robust Z-score, single-point normalisation.

Consider `Cc1ccc(-c2cc(C(F)(F)F)n3ncc(C(=O)N4CCC(C)CC4)c3n2)cc1`, for which the corrected activity, negative = more killing was -5.63% and the z-score is -1.79.

For the compound `Cc1ccc(-c2sc3nc(-c4ccccc4)ccc3c2N)c(C)c1`, the corrected activity, negative = more killing was -3.23% and the z-score is -1.23.

On to `COc1cc(C=NS(=O)(=O)c2cccs2)cc(Br)c1O`, for which the corrected activity, negative = more killing was -1.94% and the z-score was -0.74.

For `O=C(NCC1CCCO1)Nc1cccc(Cl)c1` (configuration not stated), the corrected activity, negative = more killing was 1.53% and the z-score is 0.544.

Take `CCOc1ccc(S(=O)(=O)NC(C)C)c2cccnc12`: the corrected activity, negative = more killing is -3.65% and the z-score is -1.16.

In the case of `NC(=O)CN1CCOCCN(CC(N)=O)CCOCC1`, the corrected activity, negative = more killing is -12.6% and the z-score is -2.65.

With `O=C(CCCC(=O)Nc1cccc(Cl)c1)Nc1cccc(Cl)c1`, the corrected activity, negative = more killing is -2.22% and the z-score is -0.828.

Turning to `COc1ccccc1NC(=O)c1ccccc1NC(=O)c1ccc(F)cc1`, the corrected activity, negative = more killing was -2.61% and the z-score was -1.45.

Regarding `Cc1cc2c(cc1C)NC(c1coc3ccc(Cl)cc3c1=O)C1=C(CC(C)(C)CC1=O)N2` (configuration not stated), the corrected activity, negative = more killing was -2.17% and the z-score is -0.968.

As for `Cn1c(SCC(=O)Nc2cc(C(F)(F)F)ccc2Cl)nc2c([nH]c3ccccc32)c1=O`, the corrected activity, negative = more killing is -6.37% and the z-score was -1.58.

Take `Cn1c2ccccc2c(=Nc2ccc(Br)cc2)c2ccccc21`: the corrected activity, negative = more killing is -4.16% and the z-score was -1.48.

In the case of `CCCCN(C)C(=O)c1cc2c(=O)n3cccc(C)c3nc2s1`, the corrected activity, negative = more killing is -6.29% and the z-score was -1.78.

For the compound `CCCCSc1nc2c([nH]c3ccccc32)c(=O)n1-c1ccc(F)cc1`, the corrected activity, negative = more killing was -4.96% and the z-score is -1.23.

As for `Cc1ccc(C(=O)COC(=O)c2ccc(N3C(=O)C4CCC(C)CC4C3=O)cc2)cc1[N+](=O)[O-]` (configuration not stated), the corrected activity, negative = more killing was -2.55% and the z-score is -1.37.

As for `O=C(O)C1C2C=CC(O2)C1C(=O)N1CCC(Cc2ccccc2)CC1` (configuration not stated), the corrected activity, negative = more killing was -3.25% and the z-score is -1.34.

On to `O=C(Nc1cccc(-c2nc3ccccc3o2)c1)C1CCCCC1`, for which the corrected activity, negative = more killing was -2.15% and the z-score was -0.667.

For `Cc1onc(-c2ccccc2)c1C(=O)Nc1cccc2c1C(=O)c1ccccc1C2=O`, the corrected activity, negative = more killing is -2.48% and the z-score was -1.02.

`Cc1ccc(NC(=O)CSc2nc3c(cc2C#N)CCCCC3)cc1`: the corrected activity, negative = more killing is 2.66% and the z-score is 0.825.

As to `CCOc1ccccc1C(=O)Nc1ccc(S(=O)(=O)N2CCCCC2C)cc1` (configuration not stated), the corrected activity, negative = more killing was -4.3% and the z-score is -1.33.

Regarding `Cc1ccc(OCCCCNC2CCCCC2)c(C)c1`, the corrected activity, negative = more killing was 4.21% and the z-score is 2.34.

With `Cc1sc2ncn(CC(=O)Nc3ccc(Oc4ccccc4)cc3)c(=O)c2c1S(=O)(=O)N1CCN(C)CC1`, the corrected activity, negative = more killing was -6.04% and the z-score was -1.5.

With `CS(=O)(=O)N(CC(=O)N1CCOCC1)c1ccc2c(c1)OCCO2`, the corrected activity, negative = more killing was -1.8% and the z-score was -1.

Regarding `COc1ccc(-c2ccc3c(N)c(C(=O)Nc4ccc(Br)cc4)sc3n2)cc1`, the corrected activity, negative = more killing was -3.35% and the z-score is -1.

On to `C#CCOc1ccc2c(c1)c(C(C)=O)c(C)n2-c1ccc(OCC)cc1`, for which the corrected activity, negative = more killing is -1.52% and the z-score is -0.66.

`CCc1ccc(NC(=O)c2ccccc2NC(=O)c2cccc(OC)c2)cc1`: the corrected activity, negative = more killing was 1.91% and the z-score was 1.06.

With `CCCC12CN3CC(C)(CN(C1)C(=O)c1ccccc1C3=O)C2=O`, the corrected activity, negative = more killing was -4.81% and the z-score was -1.98.

Take `O=C(Cn1cnc2ccccc2c1=O)NCCC(=O)NC1CCCCCC1`: the corrected activity, negative = more killing was -3.69% and the z-score was -1.17.

As for `Cc1cc(OCCN2CCCCCC2)ccc1[N+](=O)[O-]`, the corrected activity, negative = more killing is -3.28% and the z-score was -1.82.

As for `CC1CCC2C(=O)N(c3ccc(N4CC5(C)CC4CC(C)(C)C5)c([N+](=O)[O-])c3)C(=O)C2C1` (configuration not stated), the corrected activity, negative = more killing was -1.82% and the z-score is -0.661.

Regarding `CC(=O)c1cccc(NC(=O)c2ccc(NS(=O)(=O)c3ccccc3)cc2)c1`, the corrected activity, negative = more killing is -4.58% and the z-score is -1.71.

Regarding `O=C(CCCn1c(=S)[nH]c2cc3c(cc2c1=O)OCO3)NC1CC1`, the corrected activity, negative = more killing was -7.46% and the z-score was -1.98.

For the compound `Cc1ccc(-n2c(SCC(=O)Nc3cccc(F)c3)nc3c(c2=O)SCC3)cc1`, the corrected activity, negative = more killing is -3.47% and the z-score is -0.864.

With `NC(C(=O)O)C(O)c1cccc([N+](=O)[O-])c1` (configuration not stated), the corrected activity, negative = more killing was -0.723% and the z-score is -0.224.

On to `CCOC(=O)c1c(N)sc(C(=O)Nc2cc(C)ccc2C)c1C`, for which the corrected activity, negative = more killing was -5.05% and the z-score was -1.57.

With `O=C(CC1Sc2ccccc2NC1=O)Nc1ccc2c(c1)OCO2` (configuration not stated), the corrected activity, negative = more killing is -2.14% and the z-score is -0.818.

Consider `O=C1c2ccccc2C(=O)c2c1cc(F)cc2N1CCCCC1`, for which the corrected activity, negative = more killing was -1.34% and the z-score was -0.401.

Regarding `CCOC(=O)c1c(NC(=O)c2ccccc2F)sc(C(=O)Nc2cccc(Cl)c2)c1C`, the corrected activity, negative = more killing was -1.46% and the z-score is -0.517.

Take `CN(C(=O)c1cnc2n(c1=O)CCS2)c1ccccc1`: the corrected activity, negative = more killing was -7.51% and the z-score was -2.39.

Regarding `Nc1nc(OCC(F)(F)F)cc(OCC(F)(F)F)n1`, the corrected activity, negative = more killing was -6.92% and the z-score was -1.46.

Take `CCOc1cc(C=c2sc3nc4ccccc4n3c2=O)ccc1O`: the corrected activity, negative = more killing was -2.97% and the z-score is -1.26.

In the case of `CCN(CC)c1ccc(C=NS(=O)(=O)c2ccc(C)cc2)cc1`, the corrected activity, negative = more killing is -5.15% and the z-score is -2.76.

On to `CCOC(=O)c1conc1-c1cccs1`, for which the corrected activity, negative = more killing was -0.622% and the z-score is -0.198.

In the case of `O=C(CCn1c(=O)c2sccc2n(Cc2cc(=O)n3ccccc3n2)c1=O)NCc1ccc2c(c1)OCO2`, the corrected activity, negative = more killing was -7.55% and the z-score was -2.14.

`O=C(Nc1ccc(Cl)cc1)c1ccc(F)c(S(=O)(=O)N2CCOCC2)c1`: the corrected activity, negative = more killing was -4.69% and the z-score is -1.77.

Turning to `CCOC(=O)Cn1nc(-c2ccc(C)cc2)ccc1=O`, the corrected activity, negative = more killing was -0.853% and the z-score is -0.23.

For the compound `O=C(CCn1c(SCc2ccccc2Cl)nc2cc3c(cc2c1=O)OCO3)N1CCN(c2ccccc2)CC1`, the corrected activity, negative = more killing is -5.52% and the z-score was -1.46.
